This is an account of results in PubChem BioAssay (Tox21).

The structures appear in SMILES notation. A number with no mark means an inactive call. Active and inactive are the calls of the source. Unless noted, calls follow the shape of the dose curve; as a rule, active = well fitted curve in the direction sought with a large enough effect in the repeat runs; inconclusive = weak or mixed curves; inactive = no such curve, though single readings can be large; an effect the other way counts as inactive or inconclusive.

A short description of experiment [1]: qHTS assay for small molecule agonists of the p53 signaling pathway (AID 651631; calls by dose curve; also: potency is read from the fitted curve at half-maximal effect; nearly all actives have a fitted effect of over 15% in size). A digest of the protocol:
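p53RE-bla HCT-116 cells; compounds 16 h, 37 °C; LiveBLAzer B/G FRET substrate 2 h RT; fluorescence intensity read-out, qHTS format.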
Background: qHTS replaces the single test concentration by a dilution series.

A short description of experiment [2]: qHTS assay for small molecule agonists of the p53 signaling pathway - cell viability (AID 651633; calls by dose curve; also: nearly all actives have a fitted effect of over 30% in size; also: potency is read from the fitted curve at half-maximal effect). In a few lines:
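p53RE-bla cells, seeded at 4,000 per well and rested 5 h at 37 C/5% CO2, received compounds in DMSO for 16 h at 37 C. CellTiter-Glo was then added, and luminescence was read after 30 min at room temperature to gauge cytotoxicity.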

The nature of experiment [3]: qHTS assay for small molecules that induce genotoxicity in human embryonic kidney cells expressing luciferase-tagged ATAD5 - cell viability (AID 651634; calls by dose curve; also: nearly all actives have a fitted effect of over 25% in size; also: potency is read from the fitted curve at half-maximal effect). In a few lines:
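HEK293T cells expressing luciferase-tagged ATAD5 were exposed to compound or DMSO for 15.5 hr at 37C, 5% CO2. Viability was then read as live-cell protease activity by CellTiter-Fluor fluorescence after 30 min at 37C.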

Experiment [4] is described as follows: qHTS assay for small molecule disruptors of the mitochondrial membrane potential (AID 720635). Also: potency is read from the fitted curve at half-maximal effect. A digest of the protocol:
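HepG2 cells (2,000/well) attached overnight at 37C, then took compound for 1 hr at 37C, 5% CO2. Mito-MPS dye was added for 30 min; fluorescence was read at 490/535 nm (monomers) and 540/590 nm (aggregates).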

Experiment [5] is described as follows: qHTS assay to test for compound auto fluorescence at 590 nm (red) in HepG2 cells (AID 720674). In a few lines: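 Rose Bengal sodium served as the red fluorophore standard. HepG2 monolayers (overnight attachment, MEM with 10% FBS) were exposed to test compounds for 1 hr at 37 C and read at Ex 540/Em 590 nm.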
A short description of experiment [6]: qHTS assay to test for compound auto fluorescence at 535 nm (green) in HepG2 cells (AID 720675). Also: potency is read from the fitted curve at half-maximal effect.
Experiment [7] can be described thus: qHTS assay to test for compound auto fluorescence at 460 nm (blue) in HEK293 cells (AID 720678). Also: potency is read from the fitted curve at half-maximal effect. A digest of the protocol: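 Intrinsic compound fluorescence is recorded in live HEK293 cultures after overnight incubation at 37C, 5% CO2, using excitation 405 nm and emission 460 nm. Values are referenced to triamterene.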
Experiment [8] in a line: qHTS assay to test for compound auto fluorescence at 535 nm (green) in HEK293 cells (AID 720680).
The nature of experiment [9]: qHTS assay to test for compound auto fluorescence at 460 nm (blue) in HEK293 cell free culture (AID 720681). Also: potency is read from the fitted curve at half-maximal effect. A digest of the protocol: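 Test compounds were pinned into cell-free culture medium (DMEM with 10% FBS) and fluorescence was read directly at Ex/Em 405/460 nm. Signals were expressed as fluorescence equivalents of triamterene, with DMSO vehicle as control.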

Experiment [10] is described as follows: qHTS assay to test for compound auto fluorescence at 535 nm (green) in HEK293 cell free culture (AID 720682). A digest of the protocol:
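Cell-free medium (DMEM, 10% FBS) receives compound or DMSO by pintool. Plate read directly at Ex 485/Em 535 nm. Signal converted to fluorescein equivalency.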

Experiment [11] in a line: qHTS assay to test for compound auto fluorescence at 590 nm (red) in HEK293 cell free culture (AID 720683). A digest of the protocol: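 Tox21 10K library compounds were pinned into cell-free DMEM with 10% FBS and fluorescence was read at excitation 540 nm. Activity is expressed as Rose Bengal sodium equivalency.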
Experiment [12] is described as follows: qHTS assay to test for compound auto fluorescence at 590 nm (red) in HepG2 cell free culture (AID 720684). In a few lines: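 Red fluorescence (540 nm excitation, 590 nm emission) was measured after compound transfer into cell-free MEM supplemented with 10% FBS. Values are equivalencies against Rose Bengal sodium.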
Experiment [13] is described as follows: qHTS assay to test for compound auto fluorescence at 460 nm (blue) in HepG2 cell free culture (AID 720685). Also: potency is read from the fitted curve at half-maximal effect. In a few lines:
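Compound (23 nL) or DMSO pinned into cell-free MEM with 10% FBS; blue fluorescence read at 405/460 nm excitation/emission, expressed as auto-fluorescence equivalency to triamterene.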

Experiment [14] is described as follows: qHTS assay to test for compound auto fluorescence at 535 nm (green) in HepG2 cell free culture (AID 720686).
The nature of experiment [15]: qHTS assay to test for compound auto fluorescence at 460 nm (blue) in HepG2 cells (AID 720687). Also: potency is read from the fitted curve at half-maximal effect. In a few lines: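 Cells (2,000/well in MEM with 10% FBS) attached overnight at 37 C, then were exposed to compound or DMSO for 1 hr at 37 C, 5% CO2. Fluorescence read at Ex/Em 405/460 nm, expressed as triamterene-equivalent signal.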
Experiment [16] concerns the target Glucocorticoid receptor (Homo sapiens) (UniProt P04150). Put plainly: qHTS assay to identify small molecule agonists of the glucocorticoid receptor (GR) signaling pathway (AID 720691; active = well fitted activation curve with a large enough effect in the signal ratio in the repeat runs, not every such curve was filed as active; inconclusive = weak or mixed curves, or effect the other way; inactive = no such curve, though single readings can be large or run the other way; the % refers to the signal ratio; also: potency is read from the fitted curve at half-maximal effect). The settings on record: GR-bla HeLa, beta-lactamase reporter ratio, 18 h; activation: at 62.4 µM (top of the series). A digest of the protocol: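 GR-bla HeLa cells (beta-lactamase reporter under glucocorticoid response element) were plated 4 h at 37 C/5% CO2, given compounds in DMSO, and incubated 18 h at 37 C. LiveBLAzer B/G FRET substrate was added for 2 h at room temperature, then fluorescence intensity read.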

Experiment [17] in a line: qHTS assay for small molecules that induce genotoxicity in human embryonic kidney cells expressing luciferase-tagged ATAD5 (AID 651632). Also: nearly all actives have a fitted effect of over 15% in size. A digest of the protocol: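 HEK293T cells carrying a luciferase reporter tagged to ATAD5 were exposed to compound or DMSO vehicle for 16 hr at 37C, 5% CO2. Amplite was added, and after 30 min at room temperature luciferase activity was read as a marker of ATAD5 induction.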

A short description of experiment [18]: qHTS assay for small molecule disruptors of the mitochondrial membrane potential - cell viability (AID 720634; calls by dose curve; also: nearly all actives have a fitted effect of over 20% in size; also: potency is read from the fitted curve at half-maximal effect). A digest of the protocol: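 HepG2 cells seeded overnight at 37 C, then exposed to compound or DMSO for 1 hr at 37 C, 5% CO2. m-MPI dye added, then CellTiter-Glo for 30 min at room temperature; viability read as ATP luminescence.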
A short description of experiment [19]: qHTS assay to test for compound auto fluorescence at 590 nm (red) in HEK293 cells (AID 720679). In a few lines: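 Red autofluorescence, HEK293 cells: 2,000 cells/well; attach 4-5 hr 37C; add 23 nL cpd or DMSO; incubate o/n 37C 5% CO2; read Ex540/Em590; Rose Bengal sodium reference.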
Tags tell the direction and shape of the fitted curve or compound fluorescence and quenching.

Sequence of Glucocorticoid receptor (Homo sapiens) (P04150 whole entry, looked up): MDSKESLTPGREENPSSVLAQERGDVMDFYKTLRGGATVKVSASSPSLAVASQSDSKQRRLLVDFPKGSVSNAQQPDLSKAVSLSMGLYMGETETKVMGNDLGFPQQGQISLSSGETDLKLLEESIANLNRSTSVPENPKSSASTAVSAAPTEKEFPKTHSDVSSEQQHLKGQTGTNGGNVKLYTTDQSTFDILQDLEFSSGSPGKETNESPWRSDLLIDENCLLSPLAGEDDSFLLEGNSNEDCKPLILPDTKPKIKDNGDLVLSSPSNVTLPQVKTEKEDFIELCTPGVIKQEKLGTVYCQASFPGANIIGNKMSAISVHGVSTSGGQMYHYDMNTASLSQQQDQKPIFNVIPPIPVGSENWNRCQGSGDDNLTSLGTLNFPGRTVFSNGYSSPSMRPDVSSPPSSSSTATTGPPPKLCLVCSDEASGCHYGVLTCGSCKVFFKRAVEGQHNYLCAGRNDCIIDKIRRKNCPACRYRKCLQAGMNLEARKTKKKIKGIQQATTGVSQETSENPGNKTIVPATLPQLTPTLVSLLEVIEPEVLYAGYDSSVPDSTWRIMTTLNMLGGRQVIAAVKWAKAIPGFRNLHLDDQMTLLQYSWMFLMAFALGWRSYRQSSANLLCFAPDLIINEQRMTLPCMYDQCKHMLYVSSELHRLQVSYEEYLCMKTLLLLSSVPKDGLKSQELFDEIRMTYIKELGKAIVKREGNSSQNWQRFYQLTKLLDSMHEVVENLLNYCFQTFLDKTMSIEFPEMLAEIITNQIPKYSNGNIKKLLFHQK

Regarding `CN(C)c1ccc(C2(c3ccc(N(C)C)cc3)OC(=O)c3cc(N(C)C)ccc32)cc1`, the figures for the Potency in experiment [1], in experiment [4] and in experiment [16] were 60.9 µM (active), 21.6 µM (active) and 4.35 µM [inconclusive] (active), respectively. The Potency entry in experiment [2], in [3], in experiment [5], in experiment [6], in experiment [7] and in [9] was “inactive” each time. Also, the Potency entry in experiment [11], in [12], in experiment [13], in experiment [14] and in experiment [15] was “inactive” in each case. The call in experiment [8] and in experiment [10] was inactive.

`Nc1ccc(N)c2ccccc12`: the Potency result in [17], in [5], in [7], in experiment [19], in experiment [9] and in experiment [11] was “inactive” throughout. Besides, the Potency result in experiment [12], in experiment [13] and in experiment [15] was “inactive” throughout. In addition, the Potency in [2] was 15.3 µM (active); in experiment [3], 15.3 µM (active); in [18], 13.7 µM (active); in [4] it was 0.153 µM (active); in experiment [6], 8.91 µM (active). Also, the molecule was classed as inactive in [8] and in experiment [10].

`CC1=C(C(=O)OC(C)C)C(c2cccc([N+](=O)[O-])c2)C(C(=O)OC2CN(C(c3ccccc3)c3ccccc3)C2)=C(N)N1` (configuration not stated): the Potency entry in experiment [17], in experiment [5], in [6], in experiment [7], in [19] and in experiment [9] was “inactive” in each case. In addition, the Potency entry in experiment [11], in experiment [12], in experiment [14] and in experiment [15] was “inactive” in each case. For the same molecule, the Potency in experiment [2] was 7.5 µM (active); in experiment [3], 18.8 µM (active); in experiment [18], 7.5 µM (active); in experiment [4], 1.19 µM (active). For the same molecule, the call in experiment [8] and in experiment [10] was inactive.

Consider `Cc1cc(=O)oc2cc(N(C)C)ccc12`, for which the Potency in experiment [1] was 48.6 µM (active); in [7], 39.8 µM [fluorescent] (active); in experiment [9], 39.8 µM (active); in experiment [13] it was 44.7 µM [fluorescent] (active); in experiment [15], 44.7 µM [fluorescent] (active). The Potency entry in [2], in experiment [18], in [5], in experiment [19], in [11] and in experiment [12] was “inactive” in each case. Besides, the Potency result in experiment [14] is “inactive”. Further, the result in experiment [8] and in experiment [10] was inactive.

Take `CCCCCCCCOc1ccccc1C(=O)Nc1ccc(C(=O)OCC[N+](C)(CC)CC)cc1`: the Potency result in [17], in [3], in [18], in experiment [5], in experiment [6] and in experiment [7] was “inactive” in each case. In addition, the Potency result in experiment [9], in experiment [11], in [12], in experiment [13], in experiment [14] and in experiment [15] was “inactive” in each case. The Potency in [2] is 23.7 µM (active); in experiment [4] it was 31.2 µM (active). In [8], the molecule was classed as inactive.

For the molecule `CCCCCCCCCCCCCCCCCC[N+](C)(C)Cc1ccccc1`, the Potency entry in [17], in [5], in experiment [6], in experiment [7], in [9] and in [11] was “inactive” each time. Moreover, the Potency result in [13] and in experiment [15] was “inactive” throughout. The Potency was 24.6 µM (active) in [2], 55 µM (active) in experiment [3], 69.2 µM (active) in experiment [18] and 15.5 µM (active) in experiment [4]. The molecule was called inactive in experiment [8] and in experiment [10].

As to `CCCCCCCCCCCC[N+](C)(C)CCCCCCCCCCCC`, the Potency entry in [17], in experiment [5], in experiment [6], in [7], in [19] and in experiment [9] was “inactive” throughout. Moreover, the Potency result in experiment [11], in experiment [13], in experiment [14] and in [15] was “inactive” each time. Moreover, the Potency in experiment [2] is 54.5 µM (active); in [3] it was 68.6 µM (active); in experiment [18], 30.6 µM (active); in experiment [4] it was 19.3 µM (active). The molecule was classed as inactive in [8] and in experiment [10].
